Results filed as inconclusive are left out. Calls of active or inactive are those of the source. Calls follow the shape of the full dose curve.
Experiment: qHTS for inhibitors of Rabies Virus screened against the NCATS CANVASS Library (AID 1347402); also: 0% is about no effect
Conditions: Rabies virus infection cell assay; series mostly up to 45.9 µM; activity change, negative = inhibition: at the top concentration
For `O=C1c2c(O)cc(O)cc2OC(c2ccc(O)cc2)C1O` (stereo not drawn), the “activity change, negative = inhibition” value was -19% (inactive).
For `CC1(C)CC[C@]2(CO)CC[C@]3(C)C(=CCC4[C@@]5(C)CC[C@H](O)C(C)(C)C5CC[C@]43C)C2C1` (stereo partly drawn), the “activity change, negative = inhibition” value was 0.666% (inactive).
For `C=C1C[C@]23C=CC(=O)[C@@](C)(CCCC(C)C(=O)N[C@@H](CO)C(=O)O)[C@@H]2C[C@@H]1CC3` (stereo partly drawn), the “activity change, negative = inhibition” value was 0.299% (inactive).
In the case of `COc1ccc2oc3c(OC)c(OC)c(OC)c(OC)c3c(=O)c2c1`, the activity change, negative = inhibition is reported as -7.41% [at 9.14 µM] (inactive).
With `C=CC(CCCCC)C1C(=O)NC(=O)C1C(=O)C1C2C(C)CC(C(=O)O)CC2CC1(O)C(=O)/C=C/C` (stereo not drawn) the “activity change, negative = inhibition” value was -1.16% (inactive).
In the case of `Cc1cc(O)cc2c1C(=O)c1c(O)cc(O)cc1C2=O`, the “activity change, negative = inhibition” value is reported as 4.13% (inactive).
With `CO[C@H]1[C@@H](OC(=O)/C(C)=C\[C@@H]2O[C@@H]2[C@H]2O[C@H]2C)[C@H](O)[C@H](OCC23C[C@@H]4[C@H](C)CC[C@H]4C4(C=O)CC2C=C(C(C)C)C34C(=O)O)O[C@@H]1C` (stereo partly drawn) the “activity change, negative = inhibition” value was -16.9% (inactive).
With `C/C=C(/CO)C(=O)O[C@@H]1[C@H](O)[C@@H](C(=O)OC)O[C@@H]2C[C@H]3OC(n4cnc5c(N)ncnc54)[C@H](OC)[C@H]3O[C@@]12O` (stereo partly drawn) the “activity change, negative = inhibition” value was 26% (inactive).

Source: PubChem BioAssay (NCATS)
